Screens (PubChem)
Cycloheximide cs: counter-screen hit for Shiga toxin inhibitors, cycloheximide; 12% of 300,000 active; cell reporter, cycloheximide protein synthesis inhibition counterscreen; max response, %; AID 2314; in the data active means max response mostly above about 13%, no sharp cut-off; inactive means mostly below about 14%; further: read at 38.3 µM for the half of the compounds with a filed dose; 0% is about no effect
AmpC detergent: blocks E. coli AmpC beta-lactamase in detergent assay; AmpC hydrolysis of nitrocefin, absorbance 480 nm, 0.01% Triton; Potency, µM (doses to about 114 µM), for inactives: at the top dose activity change, negative = inhibition, usual class: inhibitors; 0.041% of 370,000 active; AID 485294;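 further: potency means the concentration at half of the fitted maximal effect; 0% = no-compound wells and -100% = no-enzyme wells; nearly all actives have a fitted effect of over 25% in size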
Target sequence (P00811 whole entry, looked up): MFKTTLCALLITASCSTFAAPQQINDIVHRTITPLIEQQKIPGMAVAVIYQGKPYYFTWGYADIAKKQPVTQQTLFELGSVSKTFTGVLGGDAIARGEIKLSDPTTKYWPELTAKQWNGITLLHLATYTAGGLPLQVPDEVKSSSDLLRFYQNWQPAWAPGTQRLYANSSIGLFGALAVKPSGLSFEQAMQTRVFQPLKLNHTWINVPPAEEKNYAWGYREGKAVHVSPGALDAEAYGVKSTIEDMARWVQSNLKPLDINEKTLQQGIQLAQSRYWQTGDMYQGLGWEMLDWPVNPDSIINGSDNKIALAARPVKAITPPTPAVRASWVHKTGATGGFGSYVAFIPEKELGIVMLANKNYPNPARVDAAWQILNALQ
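20 mM phosphate pH 7.0 + 0.01% (detergent screen) or 0.0001% Triton X-100; 5.3 nM AmpC reagent; cpd preinc 15 min RT; nitrocefin (800 uM stock) to start; A480 q20 s × 4 min; Activity was normalised to no-enzyme and no-compound control wells.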
SARS PLP yeast: SARS-CoV PLP inhibition in yeast | S. cerevisiae expressing SARS-CoV PLpro, growth rescue | Potency, µM (highest dose often 32.9 µM), inactives show at the top dose activity, positive = growth rescue, most hits filed as activators | 0.19% of 330,000 active | AID 485353; calls by dose curve; further: potency means the concentration at half of the fitted maximal effect; 0% is about no effect; nearly all actives have a fitted effect of over 55% in size
AmpC no deterg: inhibitors of E. coli AmpC beta-lactamase without detergent. AmpC nitrocefin hydrolysis, absorbance 480 nm, 0.0001% Triton. Potency, µM (doses to about 57.1 µM), inactives show at the highest dose activity change, negative = inhibition, most hits filed as inhibitors. 0.52% of 330,000 active;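 further: potency means the concentration at half of the fitted maximal effect; plate controls were no compound for no effect and no enzyme for full effect; nearly all actives have a fitted effect of over 20% in size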
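AmpC (5.3 nM in the dispensed reagent) in 20 mM phosphate pH 7.0 with 0.01% (detergent screen) or 0.0001% Triton X-100 was preincubated with compounds for 15 min at room temperature. Nitrocefin was then added from an 800 uM solution, and hydrolysis was followed at 480 nm.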
Shiga toxin inh: blocks Shiga toxin action in Vero cells; Vero cells, Shiga toxin protein synthesis inhibition reporter; inhibition, % at 38.7 µM; 9.2% of 290,000 active; AID 2315; in the data active means inhibition mostly above about 28%, no sharp cut-off; inactive means mostly below about 43%; further: 0% is about no effect
AMA1 RON2 block: AMA1-RON2 (P. falciparum) interaction inhibition. 0.2% of 360,000 active. AlphaScreen AMA1-biotinylated RON2 peptide binding. Potency, µM (top dose mostly 58.2 µM), for the others: at the highest dose activity change, negative = inhibition, usual class: inhibitors;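 further: potency means the concentration at half of the fitted maximal effect; 0% = vehicle wells and -100% = peptide control; nearly all actives have a fitted effect of over 45% in size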
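AMA1 (3D7) with his tag at 25 nM final met compounds first, then biotinylated RON2 peptide at 25 nM; detection used donor plus acceptor beads, 10 µg/mL apiece, read by AlphaScreen after 30 min at room temperature.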
Numbers without * were called inactive; [ ] = remark or other dose. The entries come from a sample that favours hits as a whole. Unless noted, the call rests on the fitted dose curve; in most records, active means well fitted curve in the direction sought with a large enough effect; inconclusive means small, poorly fitted or top-dose-only effect, or another doubt; inactive means no such curve, though single readings can be large; an effect the other way counts as inactive or inconclusive.

COc1ccc(C(=O)COC(=O)Cn2nnc3ccccc32)cc1Br was read as Cycloheximide cs 5, AmpC detergent inconclusive, SARS PLP yeast 6%, AmpC no deterg -16%, Shiga toxin inh -14 and AMA1 RON2 block -8%.
`O=C1OC(c2ccccc2)=C/C1=C/N1CCCCC1` gave Cycloheximide cs 38*, AmpC detergent -9%, SARS PLP yeast -13%, AmpC no deterg -17%, Shiga toxin inh 126* and AMA1 RON2 block -12%.
For O=C(NCC(c1ccco1)N1CCc2ccccc21)C(=O)Nc1ccccc1F (stereo not given) the results were AmpC detergent -22%, SARS PLP yeast -25%, AmpC no deterg -25% and AMA1 RON2 block inconclusive.
For CCCOc1ccc(C(=O)Nc2ccc3c(c2)OCO3)cc1 the results were Cycloheximide cs 49*, AmpC detergent 3%, SARS PLP yeast -2%, AmpC no deterg -23%, Shiga toxin inh 122* and AMA1 RON2 block -10%.
`Cc1ccc(-c2nc(C#N)c(NCCN3CCCCC3)o2)cc1` gave Cycloheximide cs 15*, AmpC detergent 1%, SARS PLP yeast 0%, AmpC no deterg 12%, Shiga toxin inh 25* and AMA1 RON2 block -15%.
Screening CN1CCN(C(=O)C2CC(c3ccc(F)cc3)=NO2)CC1 (stereo not given) returned Cycloheximide cs 15, AmpC detergent 10%, SARS PLP yeast 20%, AmpC no deterg -12%, Shiga toxin inh 34 and AMA1 RON2 block 5%.
`O=C1CC(/C=C/c2ccco2)=Nc2ccccc2N1` gave Cycloheximide cs -2, AmpC detergent inconclusive, SARS PLP yeast 2%, AmpC no deterg -18%, Shiga toxin inh -10 and AMA1 RON2 block -11%.
Screening CC/C(=N\NC(=O)c1ccoc1C)c1ccc(C)o1 returned Cycloheximide cs 82*, AmpC detergent 1%, SARS PLP yeast -6%, AmpC no deterg 15%, Shiga toxin inh 149* and AMA1 RON2 block 5%.
For COc1ccccc1OCC(=O)Nc1ccncc1 the results were Cycloheximide cs 10, AmpC detergent 4%, SARS PLP yeast 0%, AmpC no deterg -2%, Shiga toxin inh 22 and AMA1 RON2 block 1%.
For COc1ccc(/C=N/NS(C)(=O)=O)c(OC)c1 the results were Cycloheximide cs -1, AmpC detergent -12%, SARS PLP yeast 14%, AmpC no deterg -14%, Shiga toxin inh 9 and AMA1 RON2 block -16%.
For COc1ccc(/C=N/Nc2nc(C)cc(=O)[nH]2)cc1OC the results were Cycloheximide cs -2, AmpC detergent -18%, SARS PLP yeast -9%, AmpC no deterg -20%, Shiga toxin inh -5 and AMA1 RON2 block 10%.
For COc1ccc2c(c1)CC/C2=N\OC(=O)c1cccc(C)c1 the results were Cycloheximide cs 52*, AmpC detergent -8%, SARS PLP yeast -40%, AmpC no deterg -44%, Shiga toxin inh 139* and AMA1 RON2 block -7%.
`Cc1cc(C(=O)COC(=O)c2ccccc2Br)c(C)n1CC1CCCO1` (stereo not given) gave Cycloheximide cs 16, AmpC detergent 3%, SARS PLP yeast -2%, AmpC no deterg 37%, Shiga toxin inh 2 and AMA1 RON2 block -9%.
COC(=O)C1=C(O)/C(=C\c2cc(C)n(-c3ccccc3F)c2C)N=C1C was read as Cycloheximide cs 34*, AmpC detergent -9%, SARS PLP yeast 2%, AmpC no deterg -17%, Shiga toxin inh 82* and AMA1 RON2 block -5%.
`CSc1ccccc1OCc1cc(C(=O)N2CCN(c3ncccn3)CC2)no1` gave Cycloheximide cs 0, AmpC detergent -1%, SARS PLP yeast 3%, AmpC no deterg -38%, Shiga toxin inh -20 and AMA1 RON2 block 0%.
Screening CCOc1cc2sc(N3CCC(C(=O)Nc4ccc(CC)cc4)CC3)nc2cc1Br returned AmpC detergent 14%.
For N#Cc1cc(C#N)c(N2CCN(c3ccccn3)CC2)nc1N the results were Cycloheximide cs 44*, AmpC detergent 4%, SARS PLP yeast -1%, AmpC no deterg -15%, Shiga toxin inh 60* and AMA1 RON2 block -4%.
